Tg IFNy HTS – blocks Toxoplasma gondii growth in the presence of IFN-gamma. Toxoplasma gondii growth in IFN-gamma-treated host cells; stronger effect = lower value. activity change, negative = inhibition, % (concentration not given with the values). actives 3.8% (n = 69,000). AID 1259416; in the data active = activity change below about -70%, passing the limit was not always enough;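 also: host cells are HeLa cells infected with Toxoplasma gondii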
Of the large screens only hits and unclear results are named; the others gave an inactive call. Many of the other results were omitted from the sample, so hits are more common in it than they were.

COc1ccc(-c2nc(Cc3noc(-c4ccccc4OC)n3)c(C)o2)cc1	none
CCOc1ccccc1CNc1nc(-c2nnc(-c3ccc(OC)cc3)o2)nc2ccccc12	none
Cc1nn(Cc2ccccc2)c(C)c1/C=C/C1=CCN(C)CC1	none
Cc1cccc(-c2ccc([C@@H]3[C@@H](CO)N4C(=O)CN(C(=O)c5ccc6c(c5)OCO6)C[C@H]34)cc2)c1	none
O=C(c1cccs1)N1CCc2c([nH]c3ccccc23)C1c1cccnc1 (stereo not given)	none
O=C(NC1CCC(n2cnnc2)CC1)c1cnnn1-c1ccccc1 (stereo not given)	none
Cn1cccc1C(=O)N1CCN(CC2CC2)c2ncccc2C1	none
Cc1ccc(C(=O)N2CCC(N3CCOCC3)CC2C(=O)O)cc1 (stereo not given)	none
O=C(Nc1ccc(C(=O)N2[C@@H]3CC[C@H]2CC(O)C3)cc1)C1CCC1 (stereo not given in full)	none
Cc1ccc(NC(=O)CN2C(=O)CCc3cc(S(=O)(=O)N4CCCCC4C)ccc32)cc1C (stereo not given)	Tg IFNy HTS -84
Cc1cccc(S(=O)(=O)N2CCn3cc(CN(C)C)nc3C2)c1	none
Cc1cccnc1-c1ccc2c(c1)CC(CNC(=O)/C=C/c1ccc(F)cc1F)O2 (stereo not given)	none
CN1CC2(CCCCN2C(=O)c2ccn[nH]2)CC1=O (stereo not given)	none
O=C(Cn1ncc2c(N3CCCC3)ncnc21)Nc1ccc(OC(F)(F)F)cc1	none
COC(=O)Nc1nc2ccc(C(=O)c3cccs3)cc2[nH]1	Tg IFNy HTS -87
COc1ccc(CNC(=O)C2(NC(=O)NC3CCCCC3)CCCCC2)cc1	none
CCS(=O)(=O)N1CCN(c2nnc(-c3cccs3)c(-c3cccs3)n2)CC1	none
OC(C#CC(O)(c1ccccc1)c1ccccc1)(c1ccccc1)c1ccccc1	Tg IFNy HTS -93.4
COc1ccccc1CNC(=O)c1c(O)c2cccnc2n(-c2cccc(F)c2)c1=O	none
O=C(NC1CCNCC1)c1[nH]ncc1NC(=O)c1c(Cl)cccc1Cl	Tg IFNy HTS -72
CCSc1nc(CC(=O)NCCc2sccc2C)cs1	none
CCOc1ccc(C2c3[nH]c4ccccc4c3CCN2C(=O)c2ccncc2)cc1 (stereo not given)	none
O=C(NC(=O)c1ccc(C(F)(F)F)cc1)NN1CCCCCC1	Tg IFNy HTS -77
CC1CCN(S(=O)(=O)c2ccc3c(c2)CCC(=O)N3CC(=O)N(Cc2ccccc2)C(C)C)CC1	Tg IFNy HTS -80.8
C[C@@H]1CN([C@H](C)CO)S(=O)(=O)c2ccc(-c3ccc(F)cc3)cc2O[C@H]1CN(C)Cc1ccccc1C(=O)O	none
Cc1ccc(NC(=O)c2ccco2)cc1NC(=O)C(C)(C)Oc1ccc(Cl)cc1	none
O=C(c1ccc(/C=C/c2n[nH]c3ccccc23)cc1)N1CCNCC1	none
C[C@H](CO)N1C[C@H](C)[C@H](CN(C)C(=O)C2CCCCC2)OCCCC[C@H](C)Oc2ccc(NS(=O)(=O)c3ccccc3)cc2C1=O	Tg IFNy HTS -102
CN(CC1(CO)CCCC1)c1nccc(N2CCCC(O)C2)n1 (stereo not given)	none
COc1ccc(-c2cccc(CC3C(=O)NCCN3C(=O)Cn3cc(C(C)C)nn3)c2)cc1 (stereo not given)	none
COc1cc(N2CCC3(CC(=O)N(Cc4csc(C)n4)C3)C2)ncn1 (stereo not given)	none
CN(CCNC(=O)Cn1c(=O)oc2ccc(Cl)cc21)c1ccccc1	none
COc1ccccc1CNC(=O)c1c(O)c2cccnc2n(-c2ccc(F)cc2)c1=O	Tg IFNy HTS -74
Cc1ccc2[nH]c(-c3nc(CCN(C)C(=O)c4cccn4C)no3)cc2c1	none
COc1cc(C2CC(=O)Nc3c2c(-c2ccc(Cl)cc2)nn3-c2ccccc2)ccc1O (stereo not given)	none
COCCN1C(=O)CCc2cc(NS(=O)(=O)c3ccc(Cl)s3)ccc21	none
CCC(=O)Nc1ccc(OCC(=O)N(C)Cc2csc(C)n2)cc1	none
COc1ccc(CNc2ccc(Br)cc2)c(OC)c1OC	none
COC(=O)c1cc(C)nc2c1c(=O)nc(SCc1nc(-c3ccccc3)oc1C)n2C1CC1	none
O=C(CSc1ccccn1)c1ccc(OCc2ccc(F)cc2)cc1	none
OC1(C(F)(F)F)CC(c2cc3ccccc3o2)=NN1 (stereo not given)	none
c1ccc2nc3c(cc(N4CCOCC4)c4ccccc43)nc2c1	Tg IFNy HTS -103.7
Cc1nc(-c2ccc(Cl)cc2)sc1CCNC(=O)C1CCCC1	none
Cc1nc(N)cc(CC2CCN(CCS(=O)(=O)c3ccccc3)CC2)n1	none
CC1=NCCN1S(=O)(=O)c1c(C(C)C)cc(C(C)C)cc1C(C)C	none
CC(=O)N1CCN(c2ccc(NC(=O)COc3cccc(C)c3C)cc2Cl)CC1	none
COCCC(=O)c1cc(-c2cnc(-c3cccnc3)nc2)cn1C	none
C[C@@H]1CCCCO[C@H](CN(C)Cc2ccncc2)[C@H](C)CN([C@@H](C)CO)C(=O)c2cc(NS(=O)(=O)c3ccc(Cl)cc3)ccc2O1	none
COCCN1C(=O)C2N(c3ccccc3C)C(=O)C3CC(=O)OC32C1CC(C)=O (stereo not given)	none
O=C(c1ccccn1)N1CCC2OCCCC2(COCC2CC2)C1 (stereo not given)	none
CC[C@H](Cn1nnc2ccccc2c1=O)NC(=O)c1cnccn1	none
COc1ccccc1-c1nc(Cn2nnc(C(=O)Nc3cc(Cl)ccc3C)c2C)c(C)o1	none
COc1ccc(-c2ccc(NC(=O)c3cccnc3)c(C)c2)c(OC)c1OC	none
CCCNC(=O)N(C)C[C@H]1Oc2cc(C#C[C@H](C)O)ccc2S(=O)(=O)N([C@@H](C)CO)C[C@H]1C	none
Cc1ccc(CN2C[C@@H]3CN(CC4CCOC4)C[C@H]3C2)cc1 (stereo not given in full)	none
Clc1cccc(Cl)c1/C=C/c1ccn[nH]1	Tg IFNy HTS -89
Nc1nc2ccc(Cl)cc2c2nc(-c3ccco3)nn12	none
CCc1cccc(NC(=O)CN2C(=O)CCc3cc(S(=O)(=O)N4CCC(C)CC4)ccc32)c1	Tg IFNy HTS -127.5
Cc1ccccc1CN1CCCC(c2nn(C)c(=O)n2-c2ccccc2)C1 (stereo not given)	none
CC(C)n1cnc(-c2cc(C(=O)Cc3cccnc3)c3ccccn23)c1	none
Cc1ccc(CNC(=O)Cn2ncc3c(N4CCC(C)CC4)ncnc32)cc1	Tg IFNy HTS -94
c1csc(-c2nc3ccc4ccccc4c3c3c2CCC3)c1	none
Cc1cc(C)c(S(=O)(=O)Nc2cccc(C(F)(F)F)c2)c(C)c1	none
C[C@H]1C[C@@H]2CCN(C(=O)c3cnccn3)C[C@@H]2O1	none
O=C(Nc1ccc(Cl)cc1)c1nc(Nc2ccccc2)c2ccccc2n1	none
C[C@@H]1CN([C@H](C)CO)C(=O)c2cc(NS(=O)(=O)c3cccs3)ccc2O[C@@H](C)CCCCO[C@H]1CN(C)Cc1ccc(Cl)c(Cl)c1	none
Cc1ccc(C)c(OCC(=O)NC(C)c2n[nH]c(=O)[nH]2)c1C (stereo not given)	none
CCCC(=O)N1CCC(NC(C)c2ncccc2C)CC1 (stereo not given)	none
Cc1ccc(CNC(=O)Cn2ncc3c(N4CCCC4)ncnc32)cc1	none
CN(Cc1nccn1C)c1ccc(-c2nccn2C)nn1	none
CC(C)COc1ccccc1CN(C)C(=O)c1ccoc1	none
CCN(CC)CCNC(=O)c1c(C)[nH]c(/C=C2\C(=O)Nc3ccc(F)cc32)c1C	Tg IFNy HTS -75
CN(CCOc1ccc(F)cc1)C(=O)c1cc(-c2cnn(C)c2)nc2ccccc12	none
COC(=O)CN1CC2(CCN(C(=O)CC3CC3)CC2)COc2ccccc2S1(=O)=O	none
Cc1ccc(NC(=O)CN2C(=O)CCc3cc(S(=O)(=O)N4CCC(C)CC4)ccc32)cc1Cl	Tg IFNy HTS -103
